According to the supplement of paper PMC10849652:
About 7,900 targets were measured; listed, in parts, are those with a hit and a random draw of the rest. About 0.6% of all pairs of compound and target were hits. Values without a mark were called inactive.

compound: O=C(CCCCCCC(=O)Nc1ccccc1)NO [vorinostat]; test: log2 fold change, soluble protein after heating vs DMSO (PISA); higher = thermal stabilisation; K562 cells, 10 uM, 30 min; active = over 0.2 and 3.5 SD of the protein, either way, in both replicates (recomputed)
Outline: (§1)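 K562 cells at 2×10^6 cells/mL were exposed to 10 μM compound for 30 min, then aliquots were heated for 3 min across 48°C-58°C, pooled, and extracted in PBS containing 0.5% NP-40 at 4°C. The supernatant after 21,000xg for 90 min was taken as soluble protein and measured by TMTpro 16plex LC-MS/MS with channel sums equalised. Thermal stability is reported relative to control samples, with values from duplicates. Fold changes are given on a log2 scale.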

Chain of UniProt Q562R1 (Q562R1 whole entry, looked up): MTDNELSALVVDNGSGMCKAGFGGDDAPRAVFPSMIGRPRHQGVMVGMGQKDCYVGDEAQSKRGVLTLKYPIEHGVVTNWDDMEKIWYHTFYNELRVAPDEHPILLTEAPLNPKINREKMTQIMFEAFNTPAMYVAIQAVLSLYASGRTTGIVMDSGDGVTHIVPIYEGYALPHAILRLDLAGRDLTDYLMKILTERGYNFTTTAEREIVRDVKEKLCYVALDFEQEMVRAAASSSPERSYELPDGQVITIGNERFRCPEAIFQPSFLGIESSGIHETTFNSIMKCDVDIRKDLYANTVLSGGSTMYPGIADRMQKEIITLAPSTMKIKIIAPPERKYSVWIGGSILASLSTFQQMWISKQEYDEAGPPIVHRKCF
Chain of UniProt Q00973 (Q00973 whole entry, looked up): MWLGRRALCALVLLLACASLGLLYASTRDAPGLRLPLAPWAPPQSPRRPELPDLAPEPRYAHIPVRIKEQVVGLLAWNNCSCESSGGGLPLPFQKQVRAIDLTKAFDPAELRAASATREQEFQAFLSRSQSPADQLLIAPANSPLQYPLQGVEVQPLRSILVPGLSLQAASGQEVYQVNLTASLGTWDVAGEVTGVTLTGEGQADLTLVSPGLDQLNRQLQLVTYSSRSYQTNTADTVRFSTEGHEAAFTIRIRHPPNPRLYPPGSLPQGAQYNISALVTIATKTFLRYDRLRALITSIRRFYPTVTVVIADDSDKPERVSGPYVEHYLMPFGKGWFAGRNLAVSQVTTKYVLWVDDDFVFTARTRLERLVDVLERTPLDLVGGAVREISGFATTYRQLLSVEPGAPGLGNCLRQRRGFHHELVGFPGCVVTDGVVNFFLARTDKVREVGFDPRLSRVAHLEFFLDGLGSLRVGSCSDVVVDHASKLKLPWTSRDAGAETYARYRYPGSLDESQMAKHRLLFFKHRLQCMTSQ
Chain of UniProt P24666 (P24666 whole entry, looked up): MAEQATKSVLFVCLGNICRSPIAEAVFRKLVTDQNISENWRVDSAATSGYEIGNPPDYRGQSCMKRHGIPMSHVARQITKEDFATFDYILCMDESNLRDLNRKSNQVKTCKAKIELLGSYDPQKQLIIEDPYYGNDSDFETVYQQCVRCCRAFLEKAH
Chain of UniProt Q96F25 (Q96F25 whole entry, looked up): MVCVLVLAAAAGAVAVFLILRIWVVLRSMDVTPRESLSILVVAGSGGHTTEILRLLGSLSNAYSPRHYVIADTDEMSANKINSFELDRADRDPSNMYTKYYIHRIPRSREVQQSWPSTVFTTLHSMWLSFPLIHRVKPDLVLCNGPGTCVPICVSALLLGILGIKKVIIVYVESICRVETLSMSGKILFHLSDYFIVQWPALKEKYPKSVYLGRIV
Chain of UniProt Q96BI3 (Q96BI3 whole entry, looked up): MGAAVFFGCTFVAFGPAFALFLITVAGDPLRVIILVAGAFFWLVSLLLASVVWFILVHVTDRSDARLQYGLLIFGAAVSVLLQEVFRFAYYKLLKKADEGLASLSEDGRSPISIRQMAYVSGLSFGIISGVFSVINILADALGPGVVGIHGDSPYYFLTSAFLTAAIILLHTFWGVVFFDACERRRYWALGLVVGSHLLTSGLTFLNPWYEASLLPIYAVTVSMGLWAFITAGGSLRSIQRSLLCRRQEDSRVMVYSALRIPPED
Chain of UniProt O00170 (O00170 whole entry, looked up): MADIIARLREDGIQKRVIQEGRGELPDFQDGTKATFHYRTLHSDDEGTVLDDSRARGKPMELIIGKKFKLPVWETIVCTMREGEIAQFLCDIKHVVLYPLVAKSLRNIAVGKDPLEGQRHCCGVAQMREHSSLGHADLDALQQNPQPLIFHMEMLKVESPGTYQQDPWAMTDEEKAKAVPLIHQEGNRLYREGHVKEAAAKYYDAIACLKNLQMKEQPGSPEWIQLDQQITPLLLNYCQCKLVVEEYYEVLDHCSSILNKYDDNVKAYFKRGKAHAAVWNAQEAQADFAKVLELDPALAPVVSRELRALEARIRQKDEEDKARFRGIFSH
Chain of UniProt P17707 (P17707 whole entry, looked up): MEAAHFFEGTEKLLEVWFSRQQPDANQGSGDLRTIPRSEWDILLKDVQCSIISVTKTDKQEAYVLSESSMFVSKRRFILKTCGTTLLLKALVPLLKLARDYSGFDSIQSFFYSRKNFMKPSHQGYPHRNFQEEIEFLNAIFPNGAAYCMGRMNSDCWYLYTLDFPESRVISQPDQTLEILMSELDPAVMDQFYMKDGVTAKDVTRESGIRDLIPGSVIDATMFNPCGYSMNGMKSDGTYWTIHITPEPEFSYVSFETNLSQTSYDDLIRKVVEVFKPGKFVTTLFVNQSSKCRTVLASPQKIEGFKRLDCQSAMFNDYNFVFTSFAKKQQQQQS
Chain of UniProt P02749 (P02749 whole entry, looked up): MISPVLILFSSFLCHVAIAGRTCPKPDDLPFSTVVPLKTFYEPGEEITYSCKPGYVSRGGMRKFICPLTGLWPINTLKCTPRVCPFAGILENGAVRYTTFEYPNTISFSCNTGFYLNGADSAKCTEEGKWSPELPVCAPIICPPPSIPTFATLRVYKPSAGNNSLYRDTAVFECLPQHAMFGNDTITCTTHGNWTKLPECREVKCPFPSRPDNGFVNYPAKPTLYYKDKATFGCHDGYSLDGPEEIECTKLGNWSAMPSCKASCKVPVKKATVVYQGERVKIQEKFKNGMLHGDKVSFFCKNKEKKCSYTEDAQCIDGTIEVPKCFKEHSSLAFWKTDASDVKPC
Chain of UniProt Q9NYF8 (Q9NYF8 whole entry, looked up): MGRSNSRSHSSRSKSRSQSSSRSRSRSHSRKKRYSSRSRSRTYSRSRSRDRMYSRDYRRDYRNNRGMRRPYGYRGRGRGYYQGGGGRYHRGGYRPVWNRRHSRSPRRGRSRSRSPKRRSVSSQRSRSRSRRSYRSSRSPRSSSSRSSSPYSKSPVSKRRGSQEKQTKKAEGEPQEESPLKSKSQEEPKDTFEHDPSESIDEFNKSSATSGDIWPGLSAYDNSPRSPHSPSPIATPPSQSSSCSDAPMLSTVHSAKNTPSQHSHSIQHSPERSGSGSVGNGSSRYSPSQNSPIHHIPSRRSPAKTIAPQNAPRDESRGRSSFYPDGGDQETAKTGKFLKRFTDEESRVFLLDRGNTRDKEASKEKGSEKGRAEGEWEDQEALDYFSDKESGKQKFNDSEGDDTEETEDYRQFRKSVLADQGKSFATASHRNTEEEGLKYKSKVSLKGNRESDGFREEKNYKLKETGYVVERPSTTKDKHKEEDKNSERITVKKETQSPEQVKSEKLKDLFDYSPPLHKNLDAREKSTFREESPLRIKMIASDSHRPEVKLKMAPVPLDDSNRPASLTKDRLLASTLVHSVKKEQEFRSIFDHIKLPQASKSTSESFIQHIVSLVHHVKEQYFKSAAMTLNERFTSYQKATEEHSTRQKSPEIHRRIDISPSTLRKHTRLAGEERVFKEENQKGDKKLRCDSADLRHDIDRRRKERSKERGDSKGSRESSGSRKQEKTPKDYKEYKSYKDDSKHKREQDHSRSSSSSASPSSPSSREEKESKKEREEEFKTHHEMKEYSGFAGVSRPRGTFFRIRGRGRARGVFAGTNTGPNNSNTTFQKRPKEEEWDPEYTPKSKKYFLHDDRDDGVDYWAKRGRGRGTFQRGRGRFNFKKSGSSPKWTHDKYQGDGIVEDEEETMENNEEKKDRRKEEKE
Chain of UniProt Q8NFV4 (Q8NFV4 whole entry, looked up): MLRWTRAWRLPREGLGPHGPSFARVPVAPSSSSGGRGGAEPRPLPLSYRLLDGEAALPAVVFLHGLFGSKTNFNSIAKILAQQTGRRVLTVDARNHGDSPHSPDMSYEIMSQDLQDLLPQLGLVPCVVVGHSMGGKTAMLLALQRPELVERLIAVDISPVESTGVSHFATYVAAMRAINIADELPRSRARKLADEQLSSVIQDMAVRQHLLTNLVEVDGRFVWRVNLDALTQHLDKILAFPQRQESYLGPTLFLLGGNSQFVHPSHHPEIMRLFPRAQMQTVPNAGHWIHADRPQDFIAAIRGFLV
Chain of UniProt O00244 (O00244 whole entry, looked up): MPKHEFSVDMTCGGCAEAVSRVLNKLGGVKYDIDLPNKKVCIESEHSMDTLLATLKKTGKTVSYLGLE
Chain of UniProt Q9NWB6 (Q9NWB6 whole entry, looked up): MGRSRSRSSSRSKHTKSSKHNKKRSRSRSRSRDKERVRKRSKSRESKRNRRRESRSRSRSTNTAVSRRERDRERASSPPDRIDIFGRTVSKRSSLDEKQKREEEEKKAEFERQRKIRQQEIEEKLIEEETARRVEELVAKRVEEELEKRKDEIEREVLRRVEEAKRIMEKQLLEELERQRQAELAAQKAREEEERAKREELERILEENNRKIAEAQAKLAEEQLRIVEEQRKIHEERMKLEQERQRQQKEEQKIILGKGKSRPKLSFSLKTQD
Chain of UniProt Q8N5I2 (Q8N5I2 whole entry, looked up): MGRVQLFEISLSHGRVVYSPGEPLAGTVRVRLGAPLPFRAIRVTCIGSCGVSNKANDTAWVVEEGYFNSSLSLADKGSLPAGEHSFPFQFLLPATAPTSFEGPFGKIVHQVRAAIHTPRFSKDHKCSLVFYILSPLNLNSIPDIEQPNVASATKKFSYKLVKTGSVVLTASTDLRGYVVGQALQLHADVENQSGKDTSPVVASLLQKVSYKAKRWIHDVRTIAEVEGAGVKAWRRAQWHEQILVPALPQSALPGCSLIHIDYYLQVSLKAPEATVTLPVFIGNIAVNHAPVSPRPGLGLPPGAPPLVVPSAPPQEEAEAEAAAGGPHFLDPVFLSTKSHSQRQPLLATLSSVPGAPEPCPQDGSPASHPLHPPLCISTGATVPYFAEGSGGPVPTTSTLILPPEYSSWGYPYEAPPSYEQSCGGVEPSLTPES
Chain of UniProt P36405 (P36405 whole entry, looked up): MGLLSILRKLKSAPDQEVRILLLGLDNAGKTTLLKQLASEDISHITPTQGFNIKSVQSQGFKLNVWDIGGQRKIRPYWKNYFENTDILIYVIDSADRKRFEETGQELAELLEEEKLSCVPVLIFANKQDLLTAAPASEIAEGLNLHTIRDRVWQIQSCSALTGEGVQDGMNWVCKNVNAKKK

Question: Which log2 fold change does the source give for AMD1 (UniProt P17707) here?
Answer: -0.093

Question: Which log2 fold change does the source give for APOH (UniProt P02749) here?
Answer: 0.354

Question: For APH1A (UniProt Q96BI3), which log2 fold change is on record?
Answer: -0.024

Question: How did the log2 fold change turn out when AUP1 (UniProt Q9Y679) was run?
Answer: 0.135

compound: O=C(CCCCCCNC(=O)c1cnc(N(c2ccccc2)c2ccccc2Cl)nc1)NO [citarinostat]; test: as above
Outline: as §1

Question: ARL3 (UniProt P36405) was tested. Which log2 fold change did it give?
Answer: 0.05

Question: With ABCA4 (UniProt P78363) as the target, how does the log2 fold change read?
Answer: 0.013

Question: For ALG14 (UniProt Q96F25), which log2 fold change is on record?
Answer: 0.028

Question: How did the log2 fold change turn out when AFDN isoform 5 (UniProt P55196) was run?
Answer: 0.079

Question: AP2M1 (UniProt Q96CW1) was tested. Which log2 fold change did it give?
Answer: -0.004

Question: How did the log2 fold change turn out when ASB6 (UniProt Q9NWX5) was run?
Answer: 0.106

Question: How did the log2 fold change turn out when ATOX1 (UniProt O00244) was run?
Answer: 0.091

Question: ADAMTS5 (UniProt Q9UNA0) was tested. Which log2 fold change did it give?
Answer: 0.074

Question: How did the log2 fold change turn out when ATP7B (UniProt P35670) was run?
Answer: 0.005

Question: ATRN (UniProt O75882) was tested. Which log2 fold change did it give?
Answer: -0.004

Question: For BRD3 (UniProt Q15059), which log2 fold change is on record?
Answer: -0.567 (active)

Question: How did the log2 fold change turn out when ACP1 (UniProt P24666) was run?
Answer: 0.012

Question: For BRIP1 (UniProt Q9BX63), which log2 fold change is on record?
Answer: 0.054

Question: How did the log2 fold change turn out when ATXN3 isoform 1 (UniProt P54252) was run?
Answer: -0.01

Question: Which log2 fold change does the source give for ARRDC1 (UniProt Q8N5I2) here?
Answer: 0.056

Question: How did the log2 fold change turn out when ACTBL2 (UniProt Q562R1) was run?
Answer: -0.585

Question: For AIP (UniProt O00170), which log2 fold change is on record?
Answer: 0.105

Question: How did the log2 fold change turn out when ARHGAP25 isoform 4 (UniProt P42331) was run?
Answer: 0.105

Question: ABHD11 (UniProt Q8NFV4) was tested. Which log2 fold change did it give?
Answer: 0.058

Question: How did the log2 fold change turn out when ATF1 (UniProt P18846) was run?
Answer: 0.144

Question: ARGLU1 (UniProt Q9NWB6) was tested. Which log2 fold change did it give?
Answer: 0.026

Question: For BCLAF1 (UniProt Q9NYF8), which log2 fold change is on record?
Answer: 0.07

Question: B4GALNT1 (UniProt Q00973) was tested. Which log2 fold change did it give?
Answer: 0.538 (active)

Question: With ARFGAP1 (UniProt Q8N6T3) as the target, how does the log2 fold change read?
Answer: 0.056

Question: Which log2 fold change does the source give for ANK2 (UniProt Q01484) here?
Answer: -0.104

Question: ACTR1B (UniProt P42025) was tested. Which log2 fold change did it give?
Answer: 0.078

Question: Which log2 fold change does the source give for AMD1 (UniProt P17707) here?
Answer: 0.007

Question: Which log2 fold change does the source give for APOH (UniProt P02749) here?
Answer: -0.149

Question: APH1A (UniProt Q96BI3) was tested. Which log2 fold change did it give?
Answer: 0.055

Question: How did the log2 fold change turn out when AUP1 (UniProt Q9Y679) was run?
Answer: 0.067

compound: O=C(O)c1ccc2c(c1)nc(Nc1cccc(Cl)c1)c1ccncc12 [silmitasertib]; test: as above
Outline: as §1

Question: With BSCL2 isoform 4 (UniProt Q96G97) as the target, how does the log2 fold change read?
Answer: 0.172

Question: Which log2 fold change does the source give for ARL3 (UniProt P36405) here?
Answer: 0

Question: ABCA4 (UniProt P78363) was tested. Which log2 fold change did it give?
Answer: -0.082

Question: Which log2 fold change does the source give for ALG14 (UniProt Q96F25) here?
Answer: 0.076

Question: AFDN isoform 5 (UniProt P55196) was tested. Which log2 fold change did it give?
Answer: -0.012

Question: With AP2M1 (UniProt Q96CW1) as the target, how does the log2 fold change read?
Answer: 0.029

Question: Which log2 fold change does the source give for ASB6 (UniProt Q9NWX5) here?
Answer: -0.006

Question: For ATOX1 (UniProt O00244), which log2 fold change is on record?
Answer: -0.105

Question: How did the log2 fold change turn out when ADPRH (UniProt P54922) was run?
Answer: 0.086

Question: With ADAMTS5 (UniProt Q9UNA0) as the target, how does the log2 fold change read?
Answer: -0.064

Question: For AASDH (UniProt Q4L235), which log2 fold change is on record?
Answer: 0.036

Question: How did the log2 fold change turn out when ATP7B (UniProt P35670) was run?
Answer: 0.036

Question: Which log2 fold change does the source give for ATRN (UniProt O75882) here?
Answer: 0.006

Question: How did the log2 fold change turn out when BRD3 (UniProt Q15059) was run?
Answer: 0.061

Question: ACP1 (UniProt P24666) was tested. Which log2 fold change did it give?
Answer: 0.088

Question: How did the log2 fold change turn out when ATXN3 isoform 1 (UniProt P54252) was run?
Answer: 0.093

Question: How did the log2 fold change turn out when ARRDC1 (UniProt Q8N5I2) was run?
Answer: 0.075

Question: How did the log2 fold change turn out when ACTBL2 (UniProt Q562R1) was run?
Answer: -0.129

Question: With AIP (UniProt O00170) as the target, how does the log2 fold change read?
Answer: 0.038

Question: Which log2 fold change does the source give for ARHGAP25 isoform 4 (UniProt P42331) here?
Answer: 0.213

Question: ABHD11 (UniProt Q8NFV4) was tested. Which log2 fold change did it give?
Answer: -0.021

Question: ATF1 (UniProt P18846) was tested. Which log2 fold change did it give?
Answer: -0.146

Question: Which log2 fold change does the source give for ARFIP1 isoform 2 (UniProt P53367) here?
Answer: -0.08

Question: With ACSL6 isoform 1 (UniProt Q9UKU0) as the target, how does the log2 fold change read?
Answer: -0.077

Question: Which log2 fold change does the source give for ARGLU1 (UniProt Q9NWB6) here?
Answer: -0.245

Question: Which log2 fold change does the source give for BCLAF1 (UniProt Q9NYF8) here?
Answer: -0.361

Question: Which log2 fold change does the source give for B4GALNT1 (UniProt Q00973) here?
Answer: 0.062

Question: ARFGAP1 (UniProt Q8N6T3) was tested. Which log2 fold change did it give?
Answer: 0.063

Question: ANK2 (UniProt Q01484) was tested. Which log2 fold change did it give?
Answer: -0.004

Question: With ACTR1B (UniProt P42025) as the target, how does the log2 fold change read?
Answer: 0.023

Question: With AMD1 (UniProt P17707) as the target, how does the log2 fold change read?
Answer: 0.004

Question: With APOH (UniProt P02749) as the target, how does the log2 fold change read?
Answer: 0.565

Question: APH1A (UniProt Q96BI3) was tested. Which log2 fold change did it give?
Answer: 0.006

Question: How did the log2 fold change turn out when AUP1 (UniProt Q9Y679) was run?
Answer: 0.019

compound: O=C1NC(=O)C(c2cnc3ccccn23)=C1c1cn2c3c(cc(F)cc13)CN(C(=O)N1CCCCC1)CC2; test: as above
Outline: as §1

Question: With BSCL2 isoform 4 (UniProt Q96G97) as the target, how does the log2 fold change read?
Answer: 0.033

Question: How did the log2 fold change turn out when ARL3 (UniProt P36405) was run?
Answer: -0.001

Question: With ABCA4 (UniProt P78363) as the target, how does the log2 fold change read?
Answer: -0.041

Question: ALG14 (UniProt Q96F25) was tested. Which log2 fold change did it give?
Answer: 0.061

Question: Which log2 fold change does the source give for AFDN isoform 5 (UniProt P55196) here?
Answer: -0.052

Question: How did the log2 fold change turn out when AP2M1 (UniProt Q96CW1) was run?
Answer: -0.237 (active)

Question: Which log2 fold change does the source give for ASB6 (UniProt Q9NWX5) here?
Answer: 0.059

Question: With ATOX1 (UniProt O00244) as the target, how does the log2 fold change read?
Answer: -0.081

Question: Which log2 fold change does the source give for ADPRH (UniProt P54922) here?
Answer: -0.104

Question: Which log2 fold change does the source give for AASDH (UniProt Q4L235) here?
Answer: -0.064

Question: Which log2 fold change does the source give for ATP7B (UniProt P35670) here?
Answer: -0.036

Question: How did the log2 fold change turn out when ATRN (UniProt O75882) was run?
Answer: -0.538 (active)

Question: With ACP1 (UniProt P24666) as the target, how does the log2 fold change read?
Answer: -0.074

Question: Which log2 fold change does the source give for BRIP1 (UniProt Q9BX63) here?
Answer: -0.07

Question: Which log2 fold change does the source give for ARRDC1 (UniProt Q8N5I2) here?
Answer: -0.008

Question: ACTBL2 (UniProt Q562R1) was tested. Which log2 fold change did it give?
Answer: -0.051

Question: Which log2 fold change does the source give for ADAM15 (UniProt Q13444) here?
Answer: 0.031

Question: Which log2 fold change does the source give for AIP (UniProt O00170) here?
Answer: 0.031

Question: ARHGAP25 isoform 4 (UniProt P42331) was tested. Which log2 fold change did it give?
Answer: 0.021

Question: Which log2 fold change does the source give for ABHD11 (UniProt Q8NFV4) here?
Answer: -0.159

Question: With ATF1 (UniProt P18846) as the target, how does the log2 fold change read?
Answer: 0.372 (active)

Question: With ARFIP1 isoform 2 (UniProt P53367) as the target, how does the log2 fold change read?
Answer: -0.062

Question: How did the log2 fold change turn out when ACSL6 isoform 1 (UniProt Q9UKU0) was run?
Answer: -0.421

Question: ARGLU1 (UniProt Q9NWB6) was tested. Which log2 fold change did it give?
Answer: 0.319

Question: With BCLAF1 (UniProt Q9NYF8) as the target, how does the log2 fold change read?
Answer: 0.128

Question: With B4GALNT1 (UniProt Q00973) as the target, how does the log2 fold change read?
Answer: -0.095

Question: How did the log2 fold change turn out when ARFGAP1 (UniProt Q8N6T3) was run?
Answer: -0.092

Question: For ACTR1B (UniProt P42025), which log2 fold change is on record?
Answer: 0.06

Question: How did the log2 fold change turn out when AMD1 (UniProt P17707) was run?
Answer: -0.007

Question: Which log2 fold change does the source give for AUP1 (UniProt Q9Y679) here?
Answer: 0.064
